{"source": "PubChem BioAssay AID2314", "about": "(National Center for Advancing Translational Sciences (NCATS), 2010)", "note": "Among all 300,000 compounds or so, about 37,000 (12%) were called active. No stated cut-off is given here; in the data, active means max response mostly above about 13% (no sharp cut-off); inactive means mostly below about 14%. The list comes from a sample in which actives are over-represented; it also holds similar structures and randomly drawn compounds.", "data": [{"assay": "Cycloheximide Counterscreen for Small Molecule Inhibitors of Shiga Toxin; further: read at 38.3 µM for the half of the compounds with a filed dose; 0% is about no effect", "conditions": "cell reporter, cycloheximide protein synthesis inhibition counterscreen; hits give high values", "values": [{"compound": "COc1ccc(-c2n[nH]c(C)c2-c2ccccc2OC)c(O)c1", "max response": "-4.33% (inactive)"}, {"compound": "Cc1c(Cl)cccc1NC(=O)CCC(=O)N/N=C/c1ccco1", "max response": "-1.66% (inactive)"}, {"compound": "CC(=O)Oc1ccccc1C(=O)Nc1ncc([N+](=O)[O-])s1", "max response": "29.9% (active)"}, {"compound": "O=C(Nc1cccc(C(=O)N2CCCC2)c1)c1ccccc1", "max response": "-1.45% (inactive)"}, {"compound": "Fc1ccc2[nH]c3c(N4CCSCC4)ncnc3c2c1", "max response": "5.04% (inactive)"}, {"compound": "Cc1ccc(-n2c(-c3ccc(Cl)cc3)n[nH]c2=S)cc1", "max response": "-1.99% (inactive)"}, {"compound": "Cc1cccnc1NC(=O)c1cccc(S(=O)(=O)N2CCN(c3ccc(F)cc3)CC2)c1", "max response": "-1.47% (inactive)"}, {"compound": "CC(CN1CCCCC1)c1ccccc1", "note": "(stereo not drawn)", "max response": "-3.13% (inactive)"}, {"compound": "CC(=O)c1cccc(NC(=O)c2cc(C)nn2-c2ccccc2)c1", "max response": "12.3% (active)"}, {"compound": "O=C(CCc1ccccc1)Nc1cccc(-c2nnc(-c3ccco3)o2)c1", "max response": "1.83% (inactive)"}, {"compound": "CC/C(=N\\NC(=O)c1c(C)nc2ccccn12)c1ccc(Cl)cc1", "max response": "6.12% (inactive)"}, {"compound": "O=C(O)c1cccc(NC(=S)N/N=C/c2c[nH]c3ccccc23)c1", "max response": "19.9% (inactive)"}, {"compound": "Cn1nccc1C(=O)NC1CCCc2c1cnn2-c1ccc(F)cc1F", "note": "(stereo not drawn)", "max response": "-0.526% (inactive)"}, {"compound": "O=c1c2ccccc2nnn1CSc1nc2sc3c(c2c(=O)n1CC1CCCO1)CCC3", "note": "(stereo not drawn)", "max response": "-2.17% (inactive)"}, {"compound": "COc1ccccc1N1CCN(c2ncnc3sc(C)c(-c4ccccc4)c23)CC1", "max response": "23.3% (inactive)"}, {"compound": "COc1ccc(CNc2cc(C)cc(C)c2)cc1OC", "max response": "-1.54% (inactive)"}, {"compound": "COCc1ccc(C(=O)NC2CC(C)(C)Cc3c2cnn3-c2ccc(C)cc2)o1", "note": "(stereo not drawn)", "max response": "4.44% (inactive)"}, {"compound": "O=C(NCCN1CCOCC1)c1ccc(/C=C2\\Sc3ccccc3N(Cc3ccc(F)cc3)C2=O)cc1", "max response": "11.1% (inactive)"}, {"compound": "COc1ccc([N+](=O)[O-])cc1-c1nc2ccccc2nc1-c1ccccc1", "max response": "-2.38% (inactive)"}, {"compound": "CCOC(=O)CN(C)S(=O)(=O)c1ccc(-c2cc(C(=O)OC)sc2C(F)(F)F)cc1", "max response": "4.79% (inactive)"}, {"compound": "COc1cc(-c2c(-c3ccc4c(c3)OCO4)noc2C)ccc1F", "max response": "31.7% (active)"}, {"compound": "Cc1nn(C(C)C(=O)NCCC2=CCCCC2)c(=O)c2nn(-c3ccccc3)c(C)c12", "note": "(stereo not drawn)", "max response": "12.2% (inactive)"}, {"compound": "COc1ccc(/C=N/N(C)C2=NS(=O)(=O)c3ccccc32)cc1OC", "max response": "-4.65% (inactive)"}, {"compound": "Cc1ccc(CN2CCCOCCS2(=O)=O)cc1", "max response": "0.911% (inactive)"}, {"compound": "CCOC(=O)C1(Cc2ccccc2C(F)(F)F)CCN(C(=O)c2cc(C)n(C)n2)CC1", "max response": "31.4% (active)"}, {"compound": "CN(C)S(=O)(=O)c1ccc(N/C=C(\\[N+](=O)[O-])S(=O)(=O)c2ccccc2)cc1", "max response": "-2.27% (inactive)"}, {"compound": "Cc1ccc(C(=O)Nc2nnc(C3=COCCO3)o2)cc1C", "max response": "14.8% (active)"}, {"compound": "CN(C)CCCNC(=O)c1cc(C(=O)Cc2ccc(Cl)cc2)c[nH]1", "max response": "0.733% (inactive)"}]}]}
